# For some assays here: Entries with a potency or affinity are not part of this list.
# Tests used:
# Parameters in all cases: scale not given: direction of the effect not stated beside the values
# [1] = biological target: Protein translocase subunit SecA (Escherichia coli (strain K12)) (UniProt P10408); experiment: Assay to Identify E. coli SecA ATPase Inhibitors; assay type: functional; conditions: 30 µM
# [2] = biological target: T1, Ubiquitin-activating enzyme e1, putative (Leishmania donovani (strain BPK282A1)) (UniProt E9BSI1); experiment: Leishmania donovani Ubiquitin Activating Enzyme (LdE1); assay type: functional; conditions: 30 µM
# T1 sequence (whole entry): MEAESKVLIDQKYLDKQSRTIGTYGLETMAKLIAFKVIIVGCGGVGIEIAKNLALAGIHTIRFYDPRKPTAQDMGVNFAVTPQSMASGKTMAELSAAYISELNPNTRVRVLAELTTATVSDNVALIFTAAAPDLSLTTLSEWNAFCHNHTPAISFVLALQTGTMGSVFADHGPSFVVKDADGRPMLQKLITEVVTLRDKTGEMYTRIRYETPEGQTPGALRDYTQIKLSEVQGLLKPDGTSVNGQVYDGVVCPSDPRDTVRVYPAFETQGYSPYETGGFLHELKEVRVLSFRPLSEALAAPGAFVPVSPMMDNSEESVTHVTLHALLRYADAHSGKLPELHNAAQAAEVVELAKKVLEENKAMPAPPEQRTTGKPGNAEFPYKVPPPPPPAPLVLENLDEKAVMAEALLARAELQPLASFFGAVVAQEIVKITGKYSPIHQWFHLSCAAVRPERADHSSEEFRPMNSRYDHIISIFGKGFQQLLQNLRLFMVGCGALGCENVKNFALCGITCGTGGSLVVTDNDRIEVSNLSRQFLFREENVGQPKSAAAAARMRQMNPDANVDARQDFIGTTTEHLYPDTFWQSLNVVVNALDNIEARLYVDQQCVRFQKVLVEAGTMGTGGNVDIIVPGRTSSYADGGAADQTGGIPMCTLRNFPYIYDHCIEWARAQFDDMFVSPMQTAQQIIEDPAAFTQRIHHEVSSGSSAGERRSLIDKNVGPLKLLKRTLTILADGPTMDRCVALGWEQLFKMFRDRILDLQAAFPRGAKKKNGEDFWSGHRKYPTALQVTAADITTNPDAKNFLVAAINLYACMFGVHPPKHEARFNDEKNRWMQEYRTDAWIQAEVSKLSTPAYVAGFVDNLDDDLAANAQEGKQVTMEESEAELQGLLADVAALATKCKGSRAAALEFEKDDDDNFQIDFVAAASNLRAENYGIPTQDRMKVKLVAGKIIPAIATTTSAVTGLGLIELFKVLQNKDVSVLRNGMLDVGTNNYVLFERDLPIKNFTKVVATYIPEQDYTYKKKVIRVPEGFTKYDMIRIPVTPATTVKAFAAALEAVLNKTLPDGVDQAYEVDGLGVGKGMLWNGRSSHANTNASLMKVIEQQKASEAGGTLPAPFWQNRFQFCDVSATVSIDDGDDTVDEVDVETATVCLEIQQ
# [3] = biological target: AMP-activated protein kinase, AMPK (Homo sapiens) (UniProt P54646+O43741+P54619+Q9UGJ0+Q9Y478+Q13131+Q9UGI9); experiment: AMP-dependent Kinase enzyme assay. An in vitro enzyme assay that detects ADP turnover that is directly proportional to AMPK activity. This uses naive AMPK that is activated during the assay with MK-8722; assay type: functional; conditions: 30 µM
# [4] = biological target: Sialic acid-binding Ig-like lectin 9 (Homo sapiens) (UniProt Q9Y336); experiment: Hs-Siglec9 ALPHAscreen SOP 20170721; conditions: 10 µM
# Chain of Sialic acid-binding Ig-like lectin 9 (Homo sapiens) (Q9Y336 whole entry): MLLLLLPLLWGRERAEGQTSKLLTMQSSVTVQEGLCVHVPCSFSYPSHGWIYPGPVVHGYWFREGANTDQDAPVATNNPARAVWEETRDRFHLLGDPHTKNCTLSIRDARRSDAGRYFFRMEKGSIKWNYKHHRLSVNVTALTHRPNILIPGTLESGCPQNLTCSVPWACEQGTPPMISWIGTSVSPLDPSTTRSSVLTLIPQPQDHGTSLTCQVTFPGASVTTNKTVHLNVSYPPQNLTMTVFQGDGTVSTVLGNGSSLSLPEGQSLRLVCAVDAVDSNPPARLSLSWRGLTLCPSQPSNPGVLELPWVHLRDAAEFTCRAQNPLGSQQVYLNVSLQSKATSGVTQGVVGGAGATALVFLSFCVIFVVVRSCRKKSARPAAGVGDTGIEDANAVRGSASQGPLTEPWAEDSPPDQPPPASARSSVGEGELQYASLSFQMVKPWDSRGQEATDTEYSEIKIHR
# Trypanosoma cruzi = experiment: Trypanosoma cruzi phosphomannomutase and mannose-1-phosphate guanylyltransferase assay; assay type: functional; conditions: 10 µM
# [5] = biological target: T2, Arginase-2, mitochondrial (Homo sapiens) (UniProt P78540); experiment: in vitro enzyme assay to detect the production of urea directly proportional to the activity of Arginase II; assay type: functional; conditions: 33.3 µM; note: in the data most compounds retested in dose-response had high values
# T2 sequence (whole entry): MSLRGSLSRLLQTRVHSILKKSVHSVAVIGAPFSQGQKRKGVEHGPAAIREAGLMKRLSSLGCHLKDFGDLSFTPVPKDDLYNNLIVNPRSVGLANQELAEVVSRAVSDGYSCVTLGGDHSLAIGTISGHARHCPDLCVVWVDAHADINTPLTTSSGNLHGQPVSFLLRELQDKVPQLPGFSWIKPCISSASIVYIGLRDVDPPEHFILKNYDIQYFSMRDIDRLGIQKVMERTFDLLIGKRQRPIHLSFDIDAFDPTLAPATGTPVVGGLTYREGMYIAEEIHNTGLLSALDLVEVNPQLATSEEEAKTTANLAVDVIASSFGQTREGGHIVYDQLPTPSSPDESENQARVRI
# [6] = biological target: T3, Proteasome subunit beta (Trypanosoma cruzi) (UniProt O96673); experiment: Trypanosoma cruzi proteasome chymotrypsin-like activity (TcProtChymo) assay.; note: in the data most compounds retested in dose-response had high values; assay type: functional; conditions: 9.37 µM
# T3 sequence (whole entry): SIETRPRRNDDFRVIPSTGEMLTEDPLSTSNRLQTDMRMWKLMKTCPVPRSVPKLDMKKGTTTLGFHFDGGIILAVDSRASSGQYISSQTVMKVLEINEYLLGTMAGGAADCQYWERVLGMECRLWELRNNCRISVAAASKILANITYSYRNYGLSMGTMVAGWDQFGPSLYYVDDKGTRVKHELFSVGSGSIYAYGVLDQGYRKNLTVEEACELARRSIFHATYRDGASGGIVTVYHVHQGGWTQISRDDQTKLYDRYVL
# Homo sapiens = species: Homo sapiens; experiment: To identify inhibition of the IFN signalling (Jak-Stat) pathway via expression of an eGFP reporter gene under the control of an IFN-stimulated response element (ISRE) containing MxA promoter.; assay type: functional; conditions: 30 µM
# [7] = biological target: T4, Tyrosyl-tRNA synthetase, putative (Trypanosoma cruzi (strain CL Brener)) (UniProt Q4DSP6); experiment: Trypanosoma cruzi tyrosyl tRNA synthetase (TcYRS) _High Tyrosine SOP; assay type: functional; conditions: 30 µM; note: in the data most compounds retested in dose-response had high values
# T4 sequence (whole entry): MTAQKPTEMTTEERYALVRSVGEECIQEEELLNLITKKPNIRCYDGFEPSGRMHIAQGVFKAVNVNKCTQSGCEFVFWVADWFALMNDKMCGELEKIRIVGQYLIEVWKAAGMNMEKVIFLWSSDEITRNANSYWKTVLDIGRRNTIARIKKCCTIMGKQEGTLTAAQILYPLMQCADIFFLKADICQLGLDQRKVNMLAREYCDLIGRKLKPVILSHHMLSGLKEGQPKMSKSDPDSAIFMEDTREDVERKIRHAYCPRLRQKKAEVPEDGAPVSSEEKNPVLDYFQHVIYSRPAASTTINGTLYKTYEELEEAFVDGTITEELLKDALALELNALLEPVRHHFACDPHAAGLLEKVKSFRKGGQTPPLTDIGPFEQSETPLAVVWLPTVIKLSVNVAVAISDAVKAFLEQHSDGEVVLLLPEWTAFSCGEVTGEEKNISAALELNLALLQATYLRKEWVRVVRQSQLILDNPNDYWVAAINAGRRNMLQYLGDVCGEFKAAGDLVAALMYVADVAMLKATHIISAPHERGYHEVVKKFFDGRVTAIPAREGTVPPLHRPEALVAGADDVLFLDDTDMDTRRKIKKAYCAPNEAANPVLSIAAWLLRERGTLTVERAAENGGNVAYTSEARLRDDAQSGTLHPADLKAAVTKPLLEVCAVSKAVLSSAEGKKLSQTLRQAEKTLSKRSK
# [8] = biological target: T4, Tyrosyl-tRNA synthetase, putative (Trypanosoma cruzi (strain CL Brener)); experiment: Trypanosoma cruzi tyrosyl tRNA synthetase (TcYRS) SOP; assay type: functional; conditions: 30 µM
# [9] = biological target: Chromo domain-containing protein 1 (Saccharomyces cerevisiae (strain ATCC 204508 / S288c) (Baker's yeast)) (UniProt P32657); experiment: ScCHD-1 Enzyme Inhibition Assay; assay type: functional; conditions: 30 µM; note: in the data most compounds retested in dose-response had high values
# Chain of Chromo domain-containing protein 1 (Saccharomyces cerevisiae (strain ATCC 204508 / S288c) (Baker's yeast)) (P32657 whole entry, the tested form may be a part): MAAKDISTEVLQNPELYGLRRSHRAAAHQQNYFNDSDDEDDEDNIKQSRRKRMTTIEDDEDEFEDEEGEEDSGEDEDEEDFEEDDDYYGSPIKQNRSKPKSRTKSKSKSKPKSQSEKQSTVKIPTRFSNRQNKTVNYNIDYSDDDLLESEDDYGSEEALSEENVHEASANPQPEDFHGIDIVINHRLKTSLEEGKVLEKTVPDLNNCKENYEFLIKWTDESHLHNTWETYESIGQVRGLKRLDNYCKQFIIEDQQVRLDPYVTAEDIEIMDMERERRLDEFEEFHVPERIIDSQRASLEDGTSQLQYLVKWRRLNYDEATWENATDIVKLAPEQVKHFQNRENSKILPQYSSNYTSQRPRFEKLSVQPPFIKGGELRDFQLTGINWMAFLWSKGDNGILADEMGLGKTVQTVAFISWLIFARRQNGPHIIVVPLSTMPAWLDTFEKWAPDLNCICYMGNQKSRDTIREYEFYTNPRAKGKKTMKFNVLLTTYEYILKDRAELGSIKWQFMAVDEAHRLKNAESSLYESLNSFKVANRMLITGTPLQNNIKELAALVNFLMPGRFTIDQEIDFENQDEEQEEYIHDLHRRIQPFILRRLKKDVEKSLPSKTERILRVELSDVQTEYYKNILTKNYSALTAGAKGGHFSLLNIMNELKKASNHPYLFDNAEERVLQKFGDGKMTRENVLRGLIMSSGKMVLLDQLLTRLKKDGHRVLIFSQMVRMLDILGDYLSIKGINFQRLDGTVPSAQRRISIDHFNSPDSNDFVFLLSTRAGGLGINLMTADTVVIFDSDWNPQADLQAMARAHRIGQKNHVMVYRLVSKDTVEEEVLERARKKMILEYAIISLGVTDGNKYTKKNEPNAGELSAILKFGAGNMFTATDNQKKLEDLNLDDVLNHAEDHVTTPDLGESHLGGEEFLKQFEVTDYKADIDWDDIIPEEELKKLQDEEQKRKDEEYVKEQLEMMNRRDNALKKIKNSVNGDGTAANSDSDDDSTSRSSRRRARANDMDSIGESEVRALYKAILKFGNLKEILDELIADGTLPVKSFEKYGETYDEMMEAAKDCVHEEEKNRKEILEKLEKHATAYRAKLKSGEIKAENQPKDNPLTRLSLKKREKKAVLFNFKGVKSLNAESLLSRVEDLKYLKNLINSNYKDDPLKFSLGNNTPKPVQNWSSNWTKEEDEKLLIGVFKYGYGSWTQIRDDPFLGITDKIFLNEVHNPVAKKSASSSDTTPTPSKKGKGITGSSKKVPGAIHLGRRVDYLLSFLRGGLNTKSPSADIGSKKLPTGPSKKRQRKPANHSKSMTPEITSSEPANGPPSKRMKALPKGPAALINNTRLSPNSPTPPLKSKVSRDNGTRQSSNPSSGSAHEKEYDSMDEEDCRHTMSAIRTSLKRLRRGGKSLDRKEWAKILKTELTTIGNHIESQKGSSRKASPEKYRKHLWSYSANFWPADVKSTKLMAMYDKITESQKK
# Chain of Protein translocase subunit SecA (Escherichia coli (strain K12)) (P10408 whole entry): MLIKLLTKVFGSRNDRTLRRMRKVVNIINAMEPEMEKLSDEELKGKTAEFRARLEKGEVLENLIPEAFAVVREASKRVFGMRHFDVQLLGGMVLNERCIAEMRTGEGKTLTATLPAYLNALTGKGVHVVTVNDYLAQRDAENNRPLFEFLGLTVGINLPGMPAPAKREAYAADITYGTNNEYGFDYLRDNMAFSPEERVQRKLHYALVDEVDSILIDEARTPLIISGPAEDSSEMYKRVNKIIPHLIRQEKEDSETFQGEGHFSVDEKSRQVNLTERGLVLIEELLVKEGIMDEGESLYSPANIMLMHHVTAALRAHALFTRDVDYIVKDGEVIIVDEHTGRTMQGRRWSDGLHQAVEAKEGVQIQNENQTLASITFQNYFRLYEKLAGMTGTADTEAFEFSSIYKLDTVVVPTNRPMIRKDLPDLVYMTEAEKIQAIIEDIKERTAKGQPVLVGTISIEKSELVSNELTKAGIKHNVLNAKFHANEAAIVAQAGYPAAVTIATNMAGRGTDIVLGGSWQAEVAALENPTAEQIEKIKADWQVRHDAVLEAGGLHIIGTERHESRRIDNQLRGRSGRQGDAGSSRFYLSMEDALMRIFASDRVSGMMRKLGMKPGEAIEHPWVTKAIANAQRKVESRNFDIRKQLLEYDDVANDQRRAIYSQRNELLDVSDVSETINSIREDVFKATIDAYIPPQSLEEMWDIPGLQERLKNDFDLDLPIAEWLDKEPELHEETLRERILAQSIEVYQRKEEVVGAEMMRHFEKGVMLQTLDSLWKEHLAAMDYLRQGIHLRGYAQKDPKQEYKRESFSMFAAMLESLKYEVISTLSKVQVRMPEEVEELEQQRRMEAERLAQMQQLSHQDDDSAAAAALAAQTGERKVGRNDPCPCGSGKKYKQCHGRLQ
SMILES,Percent Effect [1],Percent Effect [2],Percent Effect [3],Percent Effect [4],Percent Effect (Trypanosoma cruzi),Percent Effect [5],Percent Effect [6],Percent Effect (Homo sapiens),Percent Effect [7],Percent Effect [8],Percent Effect [9]
Cc1cccc(N2CCC(NC(=O)CCCc3cccs3)CC2)n1,-3.35%,11%,0.158%,5.32%,5.49%,6.82%,9.94%,4.54%,5.38%,12.5%,2.88%
Cc1cnc(NC(=O)c2ccc(-n3ncc(C#N)c3N)cc2)s1,-5.51%,7.59%,14.4%,4.78%,-6.33%,-4.18%,5.49%,29%,11.3%,24.1%,-2.52%
C[C@@H]1CN(C(=O)NC2CC2)C[C@]12CCN(c1ccsc1)C2=O,-4.11%,5.33%,8.07%,0.822%,-4.13%,2.1%,2.56%,8.5%,4.25%,11.5%,-3.74%
COCc1ccccc1NC(=O)[C@@H]1CCCN1C(=O)c1ccco1,-0.218%,9.72%,-5.33%,20.1%,2.82%,6.62%,12.8%,8.02%,1.05%,5.13%,-1.82%
CC(CN1CCOCC1)NC(=O)N(C)Cc1ccc(Cl)s1 (configuration not stated),0.481%,10.5%,2.51%,-1.81%,-6.91%,0%,13.3%,3.75%,6.38%,13%,-2.62%
CCc1noc(C(C)N2CCC(C(=O)Nc3cnn(CC)c3)CC2)n1 (configuration not stated),-1.91%,1.27%,3.92%,-3.56%,1.54%,2.37%,7.72%,8.57%,-4.17%,-10.1%,-28.9%
O=C(C1CC(=O)N(C2CCCC2)C1)N1CCN(CCn2cccc2)CC1 (configuration not stated),-3.53%,13.3%,-5.45%,19.8%,2.82%,13.5%,16.9%,23%,3.83%,13.6%,-7.64%
CCc1ncnc2c1CCN(C(=O)Cc1ccccn1)CC2,-1.33%,4%,-1.05%,1.52%,-0.786%,-9.33%,11.8%,12.9%,1.06%,-5.13%,-2.69%
Cn1c(C2CC2)nc2c1CCN(CCOc1ccc(C#N)cc1)C2,-3.25%,-15.6%,4.37%,6.69%,2.43%,-1.07%,4.22%,-24.9%,6.8%,2.44%,-8.18%
O=C1C[C@H]2[C@@H](CCN2C(=O)c2ccccc2)N1CCN1CCOCC1,-2.13%,-2.74%,0.783%,2.27%,0.794%,-2%,2.48%,0.931%,2.08%,-1.24%,-3.6%
Cn1cc(CCNC(=O)NC2CCS(=O)(=O)C2)cn1 (configuration not stated),-5.97%,-1.39%,-3.17%,-1.6%,-4.57%,-0.442%,11.8%,-0.804%,0%,5.13%,-1.44%
C[S+]([O-])CCCNC(=O)c1cc(Br)c2c(c1)OCCO2 (configuration not stated),-5.04%,10.7%,-5.08%,28.9%,5.55%,48.4%,2.62%,8.03%,2.73%,13.6%,-7.44%
Cc1noc(C)c1-c1cncc(C2CCCN2Cc2ccncc2)n1 (configuration not stated),1.38%,1.35%,12%,8.81%,0.79%,0.696%,6.08%,32.8%,2.15%,1.3%,-9.13%
O=C(Nc1cccnc1)[C@H]1C[C@@H]2CCN(c3nncs3)C[C@H]2O1,-0.711%,5.41%,-5.74%,-1.47%,2.54%,-2.08%,10.4%,4.24%,10.9%,13.4%,-4.77%
Cc1nc(CN(C)C2CCCN(c3cccnn3)C2)no1 (configuration not stated),-0.0171%,20.8%,-7.88%,0.261%,-3.18%,5.34%,9.29%,37.1%,4.85%,0%,-5.56%
CN(C)C(=O)CN1CCCC2(CCN(c3ccsc3)C2=O)C1 (configuration not stated),-1.45%,10.7%,2.54%,-9.8%,-5.71%,0.233%,7.84%,14.6%,-1.06%,-32%,-5.89%
Cc1nc(N2CCOCC2)nc2c1CCN(Cc1cccnc1)CC2,-2.77%,0%,0.954%,7.94%,-3.28%,-56.8%,3.08%,-25.6%,7.29%,-2.5%,-17.8%
Cc1csc(N2CCN(C(=O)CCC(=O)c3ccc(C)s3)CC2)n1,-3.76%,8.11%,-7.25%,1.58%,1.79%,-12.4%,13.5%,23%,7.39%,25.9%,17.6%
O=C(NCc1ccccc1CN1CCC(O)CC1)Nc1ccncc1,5.78%,10.8%,-5.37%,6.21%,-5.21%,0%,16.2%,28%,6.88%,14.6%,-3.29%
Cc1nc2c(c(C)c1CC(=O)Nc1ccc(Cl)cc1)c(=O)[nH]n2C,-8.55%,10.7%,-2.37%,20.4%,5.36%,6.77%,6.97%,11.7%,3.83%,13.6%,3.39%
CN(C)C(=O)N1C[C@@H]2CCCO[C@@H]2[C@H](N(C)Cc2ccco2)C1,-3.04%,13.7%,2.03%,7.85%,6.55%,-5.99%,8.99%,-3.94%,4.17%,13.6%,-11.2%
CC(C)OCC(=O)N1CCCN(Cc2ccc(C#N)cc2)CC1,-2.63%,13.2%,4.09%,11.3%,0.94%,2.68%,10.2%,-2.84%,8.33%,17.1%,-8.3%

# — ChEMBL document CHEMBL3988442, “University of Dundee, Small-Polar-MMV Screening Library” (2021)
